Results as given in the supplement of paper PMC11417369.
In all, about 25,000 sequences were measured (“ln(normalized median fluorescence intensity)”: median about 6.7, highest 2% from about 10 on). The entries come from a sample that favours the highest values as a whole.

test system: PfHDP1 homeodomain (GST-tagged); assay: gcPBM binding intensity (ln(normalized median fluorescence intensity)); higher = stronger DNA binding
How it was run: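 Binding of GST-tagged P. falciparum DNA-binding domains, expressed in E. coli and used at about 25 μg on average, was carried out for 1 h in 1× PBS containing 1% milk, 0.2 mg/ml BSA, 0.5% salmon testes DNA and 0.03% Triton X-100. The target was an Agilent 4 × 180k array of primer-extended double-stranded 36-bp intergenic genomic probes plus negative controls, read with Alexa488 anti-GST antibody at 488 nm. Binding intensity is the highest Masliner-normalised natural-log median intensity across replicate spots of either probe orientation.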

Sequence	gcPBM binding intensity (ln)
CATTATATGATTTATGTGCACATTCATTTATTTTAA	10.8
CTTACACCCATATATACACACATGTATATTTTATAT [CACACA_site4462]	7.24
TTTTAAATATGCCATACACACTACTCTATAATAAAT [CACACA_site6987]	6.56
TTATATGCTCAATGTTGTACATGTAGATATATATAT [XGTACX_site8211]	9.77
TTATGTAGTATAATGAGTACTAAATATAGATATGTT [XGTACX_site6335]	6.56
ATATAGTTGTCATATTGTACACTTTAGGGTTGGTTA [XGTACX_site7339]	6.64
TTTTTTTTTTTTTTTGTGCACAATTATTTCAATTTT [GTGCAC_site9884]	10.2
GACAATTATATGTAGGTGCATATACAAATTTTTTAA	9.14
GTTTACTAATATTGCACACGAATATGAAAAAGAGAA [CACACA_site2897]	10.6
TTTATATTCTTAAGTGTGCACTATATATATATATAT [GTGCAC_site9719]	10.5
TTATTTTAAATTAACACATGCATAATATATGTATAT [TGCATGCA_site597]	6.31
CACTTTAATTTATGCACACATATGGAACAACAGCCA [CACACA_site994]	10.6
TTTATGTATTTTTATGCACACATGCGTGGCTTATAT [CACACA_site4374]	10.4
ATTATATATATTTATGCACACAAAATATATTATATA [CACACA_site9244]	10.1
AAAAATAATGCACATATATATAATATGTATATGTAT [CACACA_negctrl_site443]	11.1
TTCAAAAAAGGAAAGTTGCACTTGATACGCTTATTA [GTGCAC_site9411]	7.38
ATTTCTCTATCGTAATGTACATAAAAAAGAAAAACA [XGTACX_site6374]	6.63
TATCAAAATAAATGCACACAAATTGCACATATCTAT [CACACA_site1097]	10.7
TATACATATTTTATAGCACACAAATAATAATATGTA [CACACA_site8129]	6.63

Sequence	gcPBM binding intensity (ln)
TTATATTTTTTAATTACACACAATTTTTATAAATAT [CACACA_site4148]	6.66
AATCTAATATAATGCACACATAAAAAAAAATCAAAC [CACACA_site3633]	10.7
TTTTTTTATATTTTTAGTACACATTGGTATATATAT [XGTACX_site4114]	6.77
AAAATGAAGAAGTGCACACATATATATATTTATATA [CACACA_site507]	9.11
TATGTTTTTACATATTGTACATATTCTTGTAATACG [XGTACX_site1179]	6.29
AAATGTGAAAAAGAGTGTACCCGACTTGAAATTAAG [XGTACX_site8621]	6.92
AATAATTTTTTAAACACACACACATATATATATATA [CACACA_site95]	9.08
ATTAAGACACATTGCACACGTGCACCCATAGAAAAA [CACACA_site408]	10.5
ATTAAATTTCCTTGAGTGCACATTTTGTTAAAATAT	9.29
TCGTATATGGATTTTGCACACAATTTTAATTTAAAT [CACACA_site4635]	10.7
TATATATATTTCCAGTGTACTTATTTTTTAATCAAT [XGTACX_site8220]	6.7
GTTGCACAATGTTACACACACAATATAGATCGTTAA [CACACA_site6717]	9.91
ATATATTTGATAAGAGTGCACAAATACATACATACA [GTGCAC_site9704]	9.65
AAGAAAAAGACTTCATGAAAAAGAATTTTTTTAATT [TGCATGCA_negctrl_site473]	5.86
AATATTTATGGGTGCACACAAACATACAGATATATA [CACACA_site5810]	10.3
ATATATATATATATTACACACTTTTTCTTTTTTTTT [CACACA_site2780]	9.01
ATATATATATGTAATAGTACATATGATAGTTTGTCA [XGTACX_site1545]	8.51
TAAGATGATATAGACTGTACATATTGAACTTACAAG [XGTACX_site4290]	6.29
CATATACAGAAACACACACACACATAAATAAATATA [CACACA_site1343]	6.84

Sequence	gcPBM binding intensity (ln)
TTTTAAATAATACATACATGCATATATACACATATA [TGCATGCA_site8]	6.58
TATAAAAATAAGCACACACACAAATATATATTTATT [CACACA_site922]	6.77
TTTGTTTTATCTTATATGCACACGATAAAAAAAAAA [CACACA_site2673]	9.69
TATATATTTCAATAATGTACATATAATATATATATT [XGTACX_site4124]	6.6
CAAAACAAAGTTGCCGCACACAGATACGCACCCAAG [CACACA_site3455]	7.09
TTTTTATTGTTGCTATATTTATAACAATTTATCATA [GTGCAC_negctrl_site75]	6.6
ACAAGTATTCCTTTTGCACACCTTTCTGCACCTTAT [CACACA_site3873]	11.1
AAAGAAAGAAAGAAAAGTACTTAAACTTTTAAAAAT [XGTACX_site8531]	6.03
TTTAAAAAATTATATTCACACACATACACATATATA [CACACA_site8076]	6.95
ATACTATAATATAAAACACACATATGTACCTTCTAA [CACACA_site7323]	6.67
GCATCATTTATTTGCACACCTATTATATACTTTTTA [CACACA_site2098]	10.7
CTTTCTTATTTGAACGCATGCATTTGTACCTTTTAT [TGCATGCA_site671]	6.85
TCTTTAACAAGTTAAACACACATACCTATATACATA [CACACA_site7237]	6.47
TTTTTTTCAATATTTGCACACGATTATAATATTTAA [CACACA_site2237]	10.3
TATTCTTACAAAAGTAGTACAATCATTCATATTTTT [XGTACX_site631]	6.42
ATCATTTGCTCACGCACACACACATAAAAAGAAAAA [CACACA_site4349]	9.55
ATGCATATGTTTATTGCACACACCAAAAAGAAAACA [CACACA_site403]	9.25
ATATATATATATATAGTGCATAAAATAAGTTTCTAA	9.54
AGGATATAAAGTTGTGCATGTCAAGTGCACCGTATT [TGCATGCA_site451]	10.2
